Measured values as given in paper PMC12864922, “TDP-43 directly inhibits mRNA accumulation in neurites through modulation of mRNA stability”.
Over roughly 9,900 sequences, “r (bound/input frequency ratio)” has its median near 0.7; the highest 2% begin near 6.5. The entries come from a sample that favours the highest values as a whole.

B1: ENSMUSG00000029636.436|Wasf3 (ssRNA)
RNA: GGGAGUUCUACAGUCCGACGAUCGCUUCGAUAUCCGCAUGCUAGUGAGUGGAUAGGUGAAUGGAUGAUAGGUGGUGGAUGGUUGAGUGGGUGGAUUCAUGAUGGAUGGAUGGAUGGAUGGAUGGAUGGAUGGAUGGAUGAGUGGAUGGAUAAUAGGUUGAUGGGUGGAUAGGUAGAUGAGUGAAUAGAUAGAUAUAGAUCAGUGGGAGGAUUGGAAAGUAGGUGAAUGAAUGGAUGGCAGAUAGAUGGAUCAAUUACAGAUGGAUGGAUGCAUGGAAUAGAUAGGUGGAUGGGUGGUGGCUAGCUCUUGCGGUCGCACUAGUGUGGAAUUCUCGGGUGUCAAGG
B2: ENSMUSG00000029636.434|Wasf3 (ssRNA)
RNA: GGGAGUUCUACAGUCCGACGAUCGCUUCGAUAUCCGCAUGCUAGUGGAUUGGUGGGUGAGUGGAUAGGUGAAUGGAUGAUAGGUGGUGGAUGGUUGAGUGGGUGGAUUCAUGAUGGAUGGAUGGAUGGAUGGAUGGAUGGAUGGAUGGAUGAGUGGAUGGAUAAUAGGUUGAUGGGUGGAUAGGUAGAUGAGUGAAUAGAUAGAUAUAGAUCAGUGGGAGGAUUGGAAAGUAGGUGAAUGAAUGGAUGGCAGAUAGAUGGAUCAAUUACAGAUGGAUGGAUGCAUGGAAUAGAUAGGUGGAUGCUCUUGCGGUCGCACUAGUGUGGAAUUCUCGGGUGUCAAGG
B3: ENSMUSG00000029636.425|Wasf3 (ssRNA)
RNA: GGGAGUUCUACAGUCCGACGAUCGCUUCGAUAUCCGCAUGCUAAGGUGGGUAAGUAGCUAGGUGGAUGGGUGGGUGGAUACAUGGAUGAGUGGAUGGGUGGAUUGGUGGGUGAGUGGAUAGGUGAAUGGAUGAUAGGUGGUGGAUGGUUGAGUGGGUGGAUUCAUGAUGGAUGGAUGGAUGGAUGGAUGGAUGGAUGGAUGGAUGAGUGGAUGGAUAAUAGGUUGAUGGGUGGAUAGGUAGAUGAGUGAAUAGAUAGAUAUAGAUCAGUGGGAGGAUUGGAAAGUAGGUGAAUGAAUGGAUGGCUCUUGCGGUCGCACUAGUGUGGAAUUCUCGGGUGUCAAGG
B4: ENSMUSG00000029636.433|Wasf3 (ssRNA)
RNA: GGGAGUUCUACAGUCCGACGAUCGCUUCGAUAUCCGCAUGCUAGGAUGGGUGGAUUGGUGGGUGAGUGGAUAGGUGAAUGGAUGAUAGGUGGUGGAUGGUUGAGUGGGUGGAUUCAUGAUGGAUGGAUGGAUGGAUGGAUGGAUGGAUGGAUGGAUGAGUGGAUGGAUAAUAGGUUGAUGGGUGGAUAGGUAGAUGAGUGAAUAGAUAGAUAUAGAUCAGUGGGAGGAUUGGAAAGUAGGUGAAUGAAUGGAUGGCAGAUAGAUGGAUCAAUUACAGAUGGAUGGAUGCAUGGAAUAGAUAGGCUCUUGCGGUCGCACUAGUGUGGAAUUCUCGGGUGUCAAGG
B5: ENSMUSG00000029636.424|Wasf3 (ssRNA)
RNA: GGGAGUUCUACAGUCCGACGAUCGCUUCGAUAUCCGCAUGCUAUGGGUUAGGUGGGUAAGUAGCUAGGUGGAUGGGUGGGUGGAUACAUGGAUGAGUGGAUGGGUGGAUUGGUGGGUGAGUGGAUAGGUGAAUGGAUGAUAGGUGGUGGAUGGUUGAGUGGGUGGAUUCAUGAUGGAUGGAUGGAUGGAUGGAUGGAUGGAUGGAUGGAUGAGUGGAUGGAUAAUAGGUUGAUGGGUGGAUAGGUAGAUGAGUGAAUAGAUAGAUAUAGAUCAGUGGGAGGAUUGGAAAGUAGGUGAAUGAAUCUCUUGCGGUCGCACUAGUGUGGAAUUCUCGGGUGUCAAGG
B6: ENSMUSG00000029636.431|Wasf3 (ssRNA)
RNA: GGGAGUUCUACAGUCCGACGAUCGCUUCGAUAUCCGCAUGCUAACAUGGAUGAGUGGAUGGGUGGAUUGGUGGGUGAGUGGAUAGGUGAAUGGAUGAUAGGUGGUGGAUGGUUGAGUGGGUGGAUUCAUGAUGGAUGGAUGGAUGGAUGGAUGGAUGGAUGGAUGGAUGAGUGGAUGGAUAAUAGGUUGAUGGGUGGAUAGGUAGAUGAGUGAAUAGAUAGAUAUAGAUCAGUGGGAGGAUUGGAAAGUAGGUGAAUGAAUGGAUGGCAGAUAGAUGGAUCAAUUACAGAUGGAUGGAUGCAUCUCUUGCGGUCGCACUAGUGUGGAAUUCUCGGGUGUCAAGG
B7: ENSMUSG00000029636.426|Wasf3 (ssRNA)
RNA: GGGAGUUCUACAGUCCGACGAUCGCUUCGAUAUCCGCAUGCUAGUAAGUAGCUAGGUGGAUGGGUGGGUGGAUACAUGGAUGAGUGGAUGGGUGGAUUGGUGGGUGAGUGGAUAGGUGAAUGGAUGAUAGGUGGUGGAUGGUUGAGUGGGUGGAUUCAUGAUGGAUGGAUGGAUGGAUGGAUGGAUGGAUGGAUGGAUGAGUGGAUGGAUAAUAGGUUGAUGGGUGGAUAGGUAGAUGAGUGAAUAGAUAGAUAUAGAUCAGUGGGAGGAUUGGAAAGUAGGUGAAUGAAUGGAUGGCAGAUACUCUUGCGGUCGCACUAGUGUGGAAUUCUCGGGUGUCAAGG
B8: ENSMUSG00000029636.422|Wasf3 (ssRNA)
RNA: GGGAGUUCUACAGUCCGACGAUCGCUUCGAUAUCCGCAUGCUAUGAGUGGAUGGGUGGGUUAGGUGGGUAAGUAGCUAGGUGGAUGGGUGGGUGGAUACAUGGAUGAGUGGAUGGGUGGAUUGGUGGGUGAGUGGAUAGGUGAAUGGAUGAUAGGUGGUGGAUGGUUGAGUGGGUGGAUUCAUGAUGGAUGGAUGGAUGGAUGGAUGGAUGGAUGGAUGGAUGAGUGGAUGGAUAAUAGGUUGAUGGGUGGAUAGGUAGAUGAGUGAAUAGAUAGAUAUAGAUCAGUGGGAGGAUUGGAAAGUCUCUUGCGGUCGCACUAGUGUGGAAUUCUCGGGUGUCAAGG
B9: ENSMUSG00000029636.423|Wasf3 (ssRNA)
RNA: GGGAGUUCUACAGUCCGACGAUCGCUUCGAUAUCCGCAUGCUAGAUGGGUGGGUUAGGUGGGUAAGUAGCUAGGUGGAUGGGUGGGUGGAUACAUGGAUGAGUGGAUGGGUGGAUUGGUGGGUGAGUGGAUAGGUGAAUGGAUGAUAGGUGGUGGAUGGUUGAGUGGGUGGAUUCAUGAUGGAUGGAUGGAUGGAUGGAUGGAUGGAUGGAUGGAUGAGUGGAUGGAUAAUAGGUUGAUGGGUGGAUAGGUAGAUGAGUGAAUAGAUAGAUAUAGAUCAGUGGGAGGAUUGGAAAGUAGGUGACUCUUGCGGUCGCACUAGUGUGGAAUUCUCGGGUGUCAAGG

These binders were tested against TDP-43 (Homo sapiens, UniProt Q13148 1-414) (assay: RNA Bind-n-Seq with designed 260-mer pool; 25 mM Tris-HCl, 150 mM KCl, 3 mM MgCl2, BSA (printed 500 mg/mL), 20 units/mL SUPERase IN; pH not stated; 500 nM RNA pool, 1 h, 4 C; TDP-43 5, 50, 500 nM; high values mean tight binding). Conditions: protein: recombinant; tags: SBP (GST cleaved off with PreScission; pGEX-GST-SBP).
Procedure, shortened: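 In 25 mM Tris-HCl, 150 mM KCl, 3 mM MgCl2, BSA and SUPERase IN, 500 nM of an in vitro-transcribed 260-nt 3′ UTR oligo pool was incubated for 1 h at 4 °C with SBP-tagged TDP-43 (5, 50 or 500 nM) captured on streptavidin beads. RNA remaining after washes was biotin-eluted, reverse transcribed, PCR-amplified and sequenced. Binding, R, is the bound-sample abundance of each oligo, normalized to mapped reads, divided by its abundance in input. Each duplicate used a separate, independent protein batch.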

TDP-43, sequence (Q13148 whole entry): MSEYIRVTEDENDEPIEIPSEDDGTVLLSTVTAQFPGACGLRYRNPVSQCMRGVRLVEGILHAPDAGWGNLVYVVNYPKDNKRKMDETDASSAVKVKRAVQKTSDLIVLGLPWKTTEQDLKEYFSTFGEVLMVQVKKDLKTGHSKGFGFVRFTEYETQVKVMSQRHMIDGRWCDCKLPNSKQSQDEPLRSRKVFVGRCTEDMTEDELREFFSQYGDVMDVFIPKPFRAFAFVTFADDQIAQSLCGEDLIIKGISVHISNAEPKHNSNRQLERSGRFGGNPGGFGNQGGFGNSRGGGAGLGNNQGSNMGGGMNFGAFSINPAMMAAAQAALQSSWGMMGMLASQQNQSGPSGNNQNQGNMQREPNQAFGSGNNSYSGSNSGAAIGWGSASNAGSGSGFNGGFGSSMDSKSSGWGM

First: B1
Second: B2
The binding signal of the first is lower: 6.61 R (bound/input frequency ratio) for the first, 7.94 R (bound/input frequency ratio) for the second.

First: B3
Second: B4
The binding signal of the first is lower: 3.86 R (bound/input frequency ratio) for the first, 4.32 R (bound/input frequency ratio) for the second.

Going from B5 to B6, the binding signal rises from 1.66 R (bound/input frequency ratio) to 6.71 R (bound/input frequency ratio).

Going from B7 to B8, the binding signal rises from 3.58 R (bound/input frequency ratio) to 11.2 R (bound/input frequency ratio).

For B9, the binding signal was 4.57 R (bound/input frequency ratio).
